IL1B secr inh = qHTS for Inhibitors of Inflammasome Signaling: IL-1-beta AlphaLISA Primary Screen | THP-1 LPS/ATP IL-1B secretion, AlphaLISA, 16 h; active compounds read low | activity change, % at 57.5 µM | 360,000 compounds, 4.7% hits; in the data active means activity change below about -50%; inconclusive means mostly about -30% to -49%
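Secreted IL-1B measured by AlphaLISA bead assay after 16 h compound exposure of THP-1 cells; compounds (final up to 57.5 uM) added 1 h before LPS (250 ng/mL) and ATP (1.25 mM) stimulation; lower signal means less secretion.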
HT1080NT lethal = qHTS for induction of synthetic lethality in tumor cells producing 2HG: qHTS for the HT-1080-NT fibrosarcoma cell line | HT-1080-NT fibrosarcoma viability, CellTiter-Glo ATP luminescence, 48 h | Potency, µM (series often up to 46.1 µM), hits mostly cytotoxic | 360,000 compounds, 1.6% hits;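 further: NT is the 2HG producing partner of a matched IDH1 knockdown line; nearly all actives have a fitted effect of over 55% in size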
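Viability of the 2HG-overproducing fibrosarcoma line after 48 hours of compound exposure at 37 degrees C was determined by luminescence with CellTiter-Glo, and concentration-effect curves were then fitted and categorized.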
HT1080 IDH1KD tx = qHTS for induction of synthetic lethality in tumor cells producing 2HG: qHTS for the HT-1080-IDH1KD cell line | HT-1080 IDH1 knockdown viability, ATP luminescence, 48 h | Potency, µM (highest dose often 46.1 µM), actives largely listed as cytotoxic | 360,000 compounds, 2% hits
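Using the IDH1-knockdown HT-1080 line run in the same batch and compound series as the NT line, viability after 48 h at 37 °C was determined by CellTiter-Glo luminescence and expressed as % activity.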
DT40 TDP1 CPT = qHTS for Inhibitors of human tyrosyl-DNA phosphodiesterase 1 (TDP1): qHTS in cells in presence of CPT. 420,000 compounds, 12% hits. chicken DT40 Tdp1-/-;hTDP1 cells + 20 nM CPT, ATP luminescence, 48 h. AID 686979, 2013. Potency, µM (doses to about 46.2 µM), most hits filed as inhibitors; further: nearly all actives have a fitted effect of over 55% in size
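Chicken DT40 Tdp1-/- cells complemented with human TDP1, 400 cells/well, exposed to compounds plus 20 nM camptothecin for at least 48 h at 37 C; viability read as ATP content by CellTiter-Glo luminescence.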
TDP1 cell noCPT = qHTS for Inhibitors of human tyrosyl-DNA phosphodiesterase 1 (TDP1): qHTS in cells in absence of CPT. AID 686978, 2013. DT40 Tdp1-/- hTDP1 cells, no CPT, ATP luminescence, 48 h. Potency, µM (top dose mostly 46.2 µM), most hits filed as inhibitors. 420,000 compounds, 15% hits; further: nearly all actives have a fitted effect of over 55% in size
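Chicken DT40 Tdp1-/- cells complemented with human TDP1, screened without camptothecin (DMSO vehicle only), 400 cells/well. Compounds pin-transferred, cells incubated at 37 °C for at least 48 hr. Growth read as ATP-dependent luminescence (CellTiter-Glo, 30 min at RT).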
Numbers stand for hits; n = inactive; u = inconclusive; x = no result given; ! = a repeat was not active. Rows were chosen to be rich in hits. Some 19% of all compounds tested hit in one or more screens of this group. Unless noted, the call rests on the fitted dose curve; in most records, active means well fitted curve in the direction sought with a large enough effect; inconclusive means small, poorly fitted or top-dose-only effect, or another doubt; inactive means no such curve, though single readings can be large; an effect the other way counts as inactive or inconclusive.

SMILES	IL1B secr inh	HT1080NT lethal	HT1080 IDH1KD tx	DT40 TDP1 CPT	TDP1 cell noCPT
CCOC(=O)C1(CCOc2ccccc2)CCN(Cc2ccc(CO)o2)CC1	n	n	n	8.2µM	2.3µM
CCOc1ccc(NC(=O)Cn2c(=O)oc3cc(S(=O)(=O)NC4CCCC4)ccc32)cc1	x	x	x	15µM	12µM
COc1ccc(CNC(=O)C2CCN(C(=O)c3ccc(-n4ccc5ccccc54)s3)CC2)cc1	x	x	x	10µM	13µM
CC(C)N(Cc1nc(-c2ccc(Cl)cc2)no1)Cc1nccn1C	n	n	n	u	16µM
COc1ccc(C(=O)NCC(=O)OCc2ccc(F)cc2Cl)cc1OC	n	n	n	n	u
COc1ccc(CCn2c(=S)[nH]c(=O)c3cccnc32)cc1OC	x	u	u	0.22µM	0.1µM
CC[C@@H]1C(=O)[C@H](Cc2ccccc2)[C@H]2CCCC(=O)N3CC[C@@H]1[C@@H]23	n	n	n	n	u
CC(C)N(Cc1ccccc1)C(=O)COc1ccccc1	n	n	n	u	u
CCOC(=O)c1c(C)[nH]c(C(=O)NNC(=O)c2ccccc2F)c1C	n	n	n	n	n
O=c1c2cc([N+](=O)[O-])cc([N+](=O)[O-])c2[nH]n1-c1ccccc1	n	n	n	u	u
O=C1CCNc2c(Cl)cc(Cl)cc21	n	n	n	n	n
COc1cc(CNCCSc2nnnn2C)cc(Br)c1OCc1ccc(F)cc1	-50.4	u	u	u	25.9µM
O=C(Nc1ccncc1)c1ccc(Cl)c(S(=O)(=O)N2CCCCC2)c1	n	u	8.2µM	13µM	16.4µM
Cc1ccc2cc(CN(Cc3ccc(F)cc3)Cc3nnnn3C3CCCC3)c(=O)[nH]c2c1	-61.2	u	u	29.1µM	u
O=C1N[C@@H](Cc2ccccc2)C(=O)N2[C@H]1C[C@]1(Br)c3ccccc3N(S(=O)(=O)c3ccc(F)cc3)[C@H]21	n	n	n	18µM	u
O=C(/C=C/c1ccc([N+](=O)[O-])cc1)OCC(=O)N1CCCC1	n	n	n	u	n
CCOc1cccc2sc(N(CCN(C)C)C(=O)CCS(=O)(=O)c3ccccc3)nc12	n	n	n	u	n
CC(=O)Nc1cccc(C(=O)NC2CCCc3c2cnn3-c2ccc(C(C)(C)C)cc2)c1 (stereo unspecified)	n	n	u	u	u
CCc1ccc(-n2c(C)nc3cc(C(=O)NCCc4ccccc4)ccc32)cc1	x	x	x	20.6µM	u
CC(C)(C)c1ccc(Cn2nnc3c(=O)[nH]c(C4CCCN(C(=O)c5cccs5)C4)nc32)cc1 (stereo unspecified)	u	u	u	16.4µM	u
COc1ccc(C(=O)Nc2nnc(S(=O)(=O)N(C)c3ccc(C)cc3)s2)cc1	x	x	x	n	u
CCOC(=O)N1CCN(CCC(=O)Nc2ccc(F)c(F)c2)CC1	n	n	n	n	n
COc1ccc(S(=O)(=O)c2nnn(-c3cccc(Cl)c3)c2N)cc1	n	n	n	12µM	21µM!
COc1ccccc1N1CCN(S(=O)(=O)c2ccc3nc(-c4ccccc4)[nH]c3c2)CC1	u	n	n	u	20.6µM
O=C(O)CCn1c2c(c3ccccc31)C[C@H](NS(=O)(=O)c1ccc(F)cc1)CC2	x	x	x	n	n
SMILES	IL1B secr inh	HT1080NT lethal	HT1080 IDH1KD tx	DT40 TDP1 CPT	TDP1 cell noCPT
CCc1ccccc1NC(=O)c1ccc(-c2csc(C)n2)cc1	n	n	n	n	n
CCc1nc2c(OCc3ccccc3)cccn2c1N(C)C(=O)C(C)C	n	n	n	u	u
O=C(Nc1ccc(N2CCOCC2)cc1)c1ccc(Cl)c(S(=O)(=O)N2CCCC2)c1	n	n	u	u	20.6µM
COc1ccc(CN(C)C(C)C(=O)Nc2ccc([N+](=O)[O-])cc2Cl)cc1OC (stereo unspecified)	n	n	n	26µM	9.2µM
Cc1ccc(-c2nn(-c3ccc(F)cc3)c3c2cnc2cc(F)c(F)cc23)cc1	x	x	x	n	u
CC(Oc1coc(CN2CCN(C(=O)c3ccco3)CC2)cc1=O)c1ccccc1 (stereo unspecified)	n	n	n	n	n
CCCC(CNC(C)=O)(C1=CCCCC1)c1ccccc1 (stereo unspecified)	n	n	n	18µM	13µM
CC(O)CNC12CC3CC(CC(C3)C1)C2 (stereo unspecified)	n	n	n	n	n
CN1CCN(C(=O)CC2(CC(=O)O)CCCC2)CC1	n	n	n	n	n
O=c1cc(CN2CCN(S(=O)(=O)c3ccccc3[N+](=O)[O-])CC2)nc2sccn12	n	n	n	u	n
CCN(CC)c1ccc(/C=C/c2nccc3ccccc23)cc1	x	x	x	u	12.6µM
C/C(=N\NC(=O)C1(C)CC1(Br)Br)c1ccc(NC(=O)c2ccc(C)o2)cc1 (stereo unspecified)	n	n	n	13µM	18.4µM
COc1ccc(C2=CC(=O)OC3(CCCC3)O2)cc1	n	n	n	n	n
C[C@H](O)C#Cc1cnc2c(c1)C(=O)N([C@H](C)CO)C[C@@H](C)[C@@H](CN(C)Cc1ccc(-c3ccccc3)cc1)O2	-107.9	u	n	u	1.3µM
O=C(CN1C(=O)S/C(=C\c2ccc(F)cc2)C1=O)NC1C=CS(=O)(=O)C1 (stereo unspecified)	n	n	n	n	n
Cc1cc(C)c2c(C)ccnc2c1	x	x	x	n	n
Cc1ccc(NC(=O)Cn2sc3nc(C)cc(C)c3c2=O)c(Cl)c1	n	n	u	2.91µM	2.91µM
O=C(Nc1ccccc1)C1CCCCN1S(=O)(=O)c1ccccc1 (stereo unspecified)	n	n	n	n	u
Cc1nnc(SCc2cc(=O)[nH]c(/N=C(\N)Nc3ccccc3Sc3ccccc3)n2)s1	n	n	n	n	n
CCOc1ccc2[nH]c(=O)c(CN(CCCN3CCOCC3)Cc3nnnn3Cc3ccc(OC)cc3)cc2c1	n	n	u	u	21µM
Cc1c(O)ccc2c(-c3ccccc3)cc(=O)oc12	n	n	n	13µM	15µM
O=C(NCCc1ccc(Cl)cc1)C1CCCN(c2ncnc3c2nc2n3CCCCC2)C1 (stereo unspecified)	n	n	n	u	u
C=CCC[C@@H](Cc1ccc(F)cc1)C(=O)OC[C@@H]1CCCN1C(=O)[C@@H](CC=C)CC(=O)N[C@@H](CO)Cc1ccccc1	u	n	n	15µM	16µM
CC(=O)N1CCSc2ccc(S(=O)(=O)NCCc3cccc(C)c3)cc21	-80	n	n	21µM	10µM
COc1ccccc1CCn1c(=O)cnc2cncnc21	x	x	x	4.6µM	5.8µM
